PBM binding z-score data for 40 sequences are collected here from the supplement of paper PMC6555819.

The test has as its system VDR:RXRa (NR concentration 270 nM, RXRa partner concentration 90 nM). The test is described as follows: PBM binding z-score (relative to random genomic background probes); higher = stronger binding; sequences stand for … in GC…GCGATTGACAGCGTAGAATGAAGG
How it is done: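 Protein-binding microarray (Agilent 4x180K custom design, double-stranded 60-nt probes: 5' GC cap, 34-nt variable region, 24-nt constant primer region; full probe sequence given). Purified or IVT nuclear receptor:RXRα heterodimers (3:1 NR:RXRα, mostly 270:90 nM) or homodimers were incubated for 1 h in PBS with 2% milk and no ligand, then detected with Alexa488 antibodies. Fluorescence from o1-orientation probes (~5 replicates averaged) was converted to z-scores against 500 random hg19 background probes. Variable regions are seed direct-repeat (DR0–DR5) sites, all their single-nucleotide variants and half-site ablations.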
CCGAGTAGGTTACGAGGGAGCATTCAGTGCGAAT yielded a PBM binding z-score of 1.11.
The value for ACTAGTTGGTCAGCTGAGGTCACACACAATTCGG was 4.67.
CGTACTAGGTCACCAGGACAGTGAAGAGGTTGGA displayed a PBM binding z-score of 1.93.
The value for TCGAGTAGGTTACGGGGGCATCCAGGGATGAAGA was 3.51.
The value for CGAGCTAGGTCAAAGGACAGTGAAAGGCGACGTA was 0.97; that for CTATGTAGGTTAAGGGGTTCATTCAGTTTGAAAG was 7.62.
The value for CAAACTAGGTCAAGGTCAAAGTAGGTTTGTGCCA was 5.54; that for CATCCAAGGTCAAAGGTCAGTGAAGAGATGACGG was 6.71; that for AATACAGGGACATCGTAGGCCAGAGTACGCACAG was -0.0914.
For TCGAGTAGATTACGGGGGCATTCAGGGATGAAGA, the PBM binding z-score stood at 2.83.
Sequence CCGAGTAGGTTACGAGGGGGCATGCAGTGCGAAT returned a PBM binding z-score of 4.63.
The value for TGAATGAAGTTAAAGATCAGGGAACGTGGCGTCG was -0.41.
The value for TCTCGGAGGACACGAAACGTCAGAGCTCGACATC was -0.163; that for ACTAGTTGTTCAGCTGAGGTCACACACAATTCGG was 4.06; that for CTATGTTGGTTAAGGGGGTCATTCAGTTTGAAAG was 6.64.
The value for AGTCAAAGTTCAGTAGGTAACGTAAGATTCAGCT was 2.4.
CTATGTAGGTTAAGGGTGTCATTCAGTTTGAAAG yielded a PBM binding z-score of 3.24.
The value for ATATGTAGGTTATGGTCATTCAGAAAGTAGGGAA was 0.871; that for CGAACTAGGTCAGCAGGACAGTGAAGAGGTTGGA was 0.428.
The value for GATACAGGGTGAAGGCCAGAGTACGCGTATTGAT was -0.32.
The value for CCTTACGGGTCACGGTTATAGCACGGGTGGTACG was 3.87.
For CATAGTTGGTCAAGGTCACACACGCTATAGGTAC, the PBM binding z-score came to 4.32.
The value for CGCCCAAGGTCAGCAGGTCAGTGAAAGCGACGTG was 3.83; that for CGAACTAGGTCAAAGGATAGTGAAAGGCGACGTA was 1.12; that for ACTCGGAGGATAAAGGTCAGAGCTACGCCAGTGA was 2.36.
The value for CAAACTAGGTCAAAGGTCAAAGTTGAGCCAACCA was 6.85; that for CGTCAAAGTTCAAGTTAACGTAACAGAAAGCAGC was 4.32.
Consider TAGCCTAGGTCAAGCGGGCCAGTATAGTGTCGGC, for which the PBM binding z-score was determined as 2.6.
The value for CCTACTGTGCCATTCAGAGGTCATTGATCATATG was 4.25.
For the sequence CGAACTAGGTCACCAGGACGGTGAAGAGGTTGGA, the PBM binding z-score was 1.77.
The value for CTAAGTAGGTTAAGGGGGTCATTCAGTTTGAAAG was 7.19.
The value for CCGAGTAGGTTACGAGGGGGCCTTCAGTGCGAAT was 1.73; that for CCTTACGGGTCACTCCATGTTATAGCATCGGAGT was 3.02; that for TAGCCTAGGTCATTCAGGCGCCAGTATAGAAAGC was 2.53.
The value for TCGATTAGGTTACGGGGGCATTCAGGGATGAAGA was 4.31; that for CAAACTAGGTCACGAGGTCAAAGTCCGCTTCCCG was 6.42.
Sequence CGTCCAAGCTCAGCAGGTCAGTGAAAGCGACGTG yielded a PBM binding z-score of -0.352.
The value for TAGCCTAGGTCATGGGCCTGTATACCACGCGAAC was 1.98; that for TGACTGAGGTTAAAGATCAGGGAACGTGGCGTCG was 1.69; that for GCTATTAGGTGAAAGGGCAACCGAATGATTCTCG was 0.806.
